Hits are enriched below; roughly 3.1% of the tested compounds scored in any of these assays.
FAS-TE inh: FAS thioesterase domain inhibitors, primary screen, biochemical, fluorescence intensity, uHTS | Fatty acid synthase (Homo sapiens), P49327 | recombinant FAS-TE, OMFH fluorogenic substrate, fluorescence endpoint | inhibition, % at 15 µM | hit rate 0.67% among 360,000 | AID 602261, 2012;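 active = compounds whose normalised, plate-corrected inhibition of enzyme fluorescence in the single-dose primary screen is 50% or more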
Calb FLC: C. albicans growth inhibition with fluconazole, primary screen, CaCi-2 strain, Alamar Blue fluorescence; C. albicans CaCi-2 (fluconazole-resistant clinical isolate) + fluconazole, 48 h; growth inhibition, % (concentration not given with the values); hit rate 0.57% among 300,000;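 active = growth inhibition above about 58% in most replicates, limit read from the data, passing the limit was not always enough; inconclusive = exactly half the replicates above a set limit; inactive = most replicates below a set limit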;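 also: all wells also contain fluconazole at 8 µg/ml as a sub-toxic cotreatment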
Mot1-301 SUMO: yeast Mot1-301 growth rescue at high temperature, primary screen, SUMOylation pathway inhibitor project, S. cerevisiae, ATP luminescence, 38.5C. growth rescue, % at 18.8 µM. hit rate 1% among 320,000. S. cerevisiae Mot1-301 growth rescue; percent above DMSO median, 100 means doubled;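 active = every valid replicate shows activation above 250% relative to neutral control wells; inactive = the rest, any valid replicate at or below 250%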
NadD inh: inhibitors of S. aureus NadD, primary screen, biochemical, colorimetric, uHTS | Nicotinate-nucleotide adenylyltransferase NadD (Staphylococcus aureus N315) | purified NadD enzyme, colorimetric absorbance read-out | hit rate 0.78% among 360,000 | AID 602399, 2012 | inhibition, % at 20 µM; in the data active = inhibition above about 26%
ATG4B inhibitor: ATG4B protease inhibitors, primary screen, biochemical, fluorescence, uHTS; AID 504462, 2011; inhibition, % at 8.33 µM; hit rate 0.51% among 340,000; ATG4B cleavage of LC3-PLA2, NBD-HPC fluorescence, 1 h; in the data active = inhibition above about 40%
Target sequence (Q9Y4P1 whole entry, looked up): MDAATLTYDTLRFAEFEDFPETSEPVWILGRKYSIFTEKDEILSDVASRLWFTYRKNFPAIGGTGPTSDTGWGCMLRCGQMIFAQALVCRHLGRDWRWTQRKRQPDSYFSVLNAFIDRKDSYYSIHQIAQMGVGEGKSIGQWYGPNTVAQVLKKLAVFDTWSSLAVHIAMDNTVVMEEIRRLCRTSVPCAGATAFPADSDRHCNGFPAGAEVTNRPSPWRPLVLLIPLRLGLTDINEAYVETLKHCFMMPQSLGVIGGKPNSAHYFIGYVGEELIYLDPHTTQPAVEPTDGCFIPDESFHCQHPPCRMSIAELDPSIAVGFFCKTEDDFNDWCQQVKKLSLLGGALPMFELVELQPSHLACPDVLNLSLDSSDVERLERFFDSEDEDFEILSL
Hits are given with their value; - = inactive; ? = inconclusive; . = no result shown.

SMILES	FAS-TE inh	Calb FLC	Mot1-301 SUMO	NadD inh	ATG4B inhibitor
COc1ccc(-[n+]2c(-c3ccccc3)cc(-c3ccc(C)cc3)cc2-c2ccccc2)cc1	-	89.3	-	-	-
CCOC(=O)c1c(-n2c(C)cc(/C=C3\C(=O)NC(=O)N(C)C3=O)c2C)sc2c1CCCC2	-	-	-	-	-
Cc1ccc(C2=NC(C)(C)N3C2C3c2ccc([N+](=O)[O-])cc2)cc1 (configuration not stated)	-	-	-	-	-
Cc1ccc(-n2c(O)c(/C=N/Nc3ccccc3)c(=O)[nH]c2=O)cc1C	.	-	310.3	.	-
CC1=NN=C(c2ccc(N)cc2)c2cc3c(cc2C1)OCO3	-	.	-	-	-
CCOc1cc(CNCCc2c[nH]c3ccccc23)cc(Cl)c1OC	-	-	-	-	-
COc1ccc(N/N=C/c2c(O)n(-c3ccc(C)c(C)c3)c(=O)[nH]c2=O)cc1	-	-	-	-	-
O=[N+]([O-])c1nccn1CC(O)CN1CC1 (configuration not stated)	-	.	.	-	.
CNc1ccc2oc(C[C@H]3O[C@@]4(CC[C@H]3C)O[C@H]([C@H](C)C(=O)c3ccc[nH]3)[C@H](C)C[C@H]4C)nc2c1C(=O)O	-	.	-	58.9	-
O=C1NC(=O)C(=Cc2cn(CCOc3ccc4c(c3)OCO4)c3ccccc23)C(=O)N1	-	-	-	42.7	-
N#CC(C#N)=NNc1ccc(S(N)(=O)=O)cc1	-	-	-	41.0	-
COC(=O)C1=C(c2ccc(C(C)=O)cc2)C[C@@H]2CC[C@H]1N2C(=O)N1CCCCC1	-	.	-	-	-
COc1cc(OC)c(OC)cc1CN1CCN(C(=O)Cc2ccccc2)CC1	-	-	-	-	-
Cc1ncc(CN2CCCC(C(=O)c3cccc(OC(C)C)c3)C2)s1 (configuration not stated)	-	-	294.6	-	-
CCOc1ccc(-n2c(O)c(/C=C3\C=Nc4ccccc43)c(=O)[nH]c2=O)cc1	-	-	296.9	-	-
O=[N+]([O-])c1ccc(C2[C@H]3C(c4ccccc4)=NC4(CCCC4)N23)cc1 (some centres not stated)	-	99.4	-	-	-
CC(C)NS(=O)(=O)c1ccc(OCC(=O)N2CCN(Cc3ccc4c(c3)OCO4)CC2)c(Cl)c1	50.4	-	-	-	-
CNc1cc(Cl)c2nonc2c1[N+](=O)[O-]	-	100.2	.	-	-
O=C(/C=C/c1c[nH]c2ccccc12)c1c(O)n(CCc2ccccc2)c(=O)[nH]c1=O	-	-	-	-	-
Cc1ccc(N2C(=O)NC(=O)/C(=C/c3ccc(-c4ccc(C(=O)O)c(Cl)c4)o3)C2=O)cc1	-	-	-	41.7	-
CC(=NCC1CCCO1)c1c(O)n(-c2ccc(Cl)cc2)c(=O)[nH]c1=O (configuration not stated)	-	?	547.4	-	-
COc1ccc(N/N=C/c2c(O)n(-c3cccc(C)c3)c(=O)[nH]c2=O)cc1	-	113.7	-	-	-
c1ccc(N2[C@@H]3CC[C@H]2c2ccccc2C3)cc1	-	.	.	-	.
Cc1cc(S(=O)(=O)NC(C)C)ccc1OCC(=O)N1CCN(Cc2ccc3c(c2)OCO3)CC1	-	-	-	-	-
COCCNC(=O)CN1C(=O)C(C)N=C(c2ccccc2)c2cc(Cl)ccc21 (configuration not stated)	-	-	-	-	-
SMILES	FAS-TE inh	Calb FLC	Mot1-301 SUMO	NadD inh	ATG4B inhibitor
CCN1C(=O)/C(=C/c2ccc3c(c2)CCN3CCCCl)C(=O)NC1=S	-	-	-	31.2	-
COc1ccc(OC)c(-n2c(O)c(/C=C3\C=Nc4ccccc43)c(=O)[nH]c2=O)c1	-	-	-	-	-
COc1c(C)cc(C(=O)C2CCCN(Cc3cnc(C)s3)C2)cc1C (configuration not stated)	-	-	-	-	-
Cc1cc([N+](=O)[O-])c(Cl)cc1NC(=O)C(C)C	-	-	-	-	-
COc1ccc(-c2cc(-c3ccccc3)[n+](C)c(-c3ccccc3)c2)cc1	-	102.7	-	-	-
C=CCn1cc(C=C2C(=O)NC(=O)NC2=O)c2ccccc21	-	-	-	-	-

High-throughput results: PubChem, several laboratories
